Activity calls are given as the source filed them.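 The calls were made as follows: active = inhibition above 20% together with a positive visual image hit; inconclusive = visual image hit but inhibition not above 20%; inactive = no visual image hit.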
test: inhibitors of TNFa-induced NFkB p65 translocation, primary screen, imaging, HUVEC, MLSMR starter and 10KST1 sets (AID 438); conditions: HUVEC TNFa-induced p65 nuclear translocation; cell count: measured here: nuclei count (cytotoxicity indicator), at 2.08 µM; inhibition: at 2 µM, stronger effect = higher value, 0% TNFa-plus-vehicle, 100% no-TNFa wells;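 also: compound added about 3h40 before a 20 min TNFalpha stimulation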;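 as to inhibition: signal is the nuclear over cytoplasmic p65 intensity ratio per well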

| SMILES | inhibition | cell count |
| --- | --- | --- |
| COc1ccc(C2CC(c3ccc(Cl)cc3)Nc3nc(NC(=O)c4ccco4)nn32)cc1 (stereo not drawn) | -11.9% (inactive) | 574 |
| CCn1nccc1C(=O)Nc1nccs1 | -0.5% (inactive) | 392 |
| FC(F)(F)c1nnc2ccc(NCn3nnc4ccccc43)nn12 | -27.6% (inactive) | 562 |
| O=C(NC(C(=O)c1ccccc1)n1ccc(=O)[nH]c1=O)c1ccccc1 (stereo not drawn) | -5.6% (inactive) | 596 |
| COc1ccc(N2C(=O)C(Cl)=C(Nc3c(C)n(C)n(-c4ccccc4)c3=O)C2=O)cc1 | -22.9% (inactive) | 607 |
| Cc1cc(C)nc(N2CCCC(C(=O)Nc3nc4ccc(S(C)(=O)=O)cc4s3)C2)n1 (stereo not drawn) | 1.8% (inactive) | 599 |
| CCc1nnc(NC(=O)c2ccc(S(=O)(=O)NC3CCCCC3)cc2)s1 | 0.4% (inactive) | 534 |
| CC(C)C(=O)Nc1cccc(NC(=O)c2cccnc2)c1 | 7.2% (inactive) | 311 |
| CCn1c(Cc2ccccc2)nnc1SCC(=O)Nc1nc2ccccc2s1 | -0.5% (inactive) | 741 |
| S=c1[nH]c2ccc(Cl)cc2[nH]1 | -3.8% (inactive) | 457 |
| CCOc1ccc2nc(SCC#N)c(C#N)cc2c1 | 3.1% (inactive) | 430 |
| Cc1nc(C)c(C(=O)OCC(=O)N2CCN(c3ccccc3)CC2)s1 | -4.8% (inactive) | 700 |
| COc1ccc(C(NC(=O)c2ccco2)c2ccc(OC)c(OC)c2)cc1 (stereo not drawn) | 27.4% (active) | 373 |
| Cc1nn(-c2ccccc2)c2c1C(c1c(C)[nH]c(C#N)c1C)C(C#N)=C(N)O2 (stereo not drawn) | -13.4% (inactive) | 565 |
| CCOC(=O)N1CCN(C(=O)C2c3cc(OC)c(OC)cc3C(=O)N3CCc4ccccc4C23)CC1 (stereo not drawn) | 0.5% (inactive) | 312 |
| CN1CCN(S(=O)(=O)c2ccc(Sc3nnc(-c4cccs4)n3-c3ccccc3)nc2)CC1 | -11% (inactive) | 603 |
| COc1cc2[nH]c(=O)n(CCC(=O)N3CCc4ccccc4C3)c(=O)c2cc1OC | -20.3% (inactive) | 452 |
| CS(=O)(=O)N(CC(=O)NC1CC1)c1cccc(F)c1 | -2.3% (inactive) | 387 |
| O=C(NCc1ccco1)C1CCN(S(=O)(=O)N2CCC3(CC2)OCCO3)CC1 | 5.3% (inactive) | 358 |
| CC(=O)Nc1ccc(S(=O)(=O)N2CCN(C(C)CCc3ccccc3)CC2)cc1 (stereo not drawn) | 0% (inactive) | 440 |

| SMILES | inhibition | cell count |
| --- | --- | --- |
| CCCn1c(SCC(=O)N2CCCc3ccccc32)nnc1-c1ccccn1 | -0.8% (inactive) | 471 |
| CCNS(=O)(=O)c1ccc(S(=O)(=O)N(Cc2ccccn2)C2CCCCC2)cc1 | 3.8% (inactive) | 579 |
| COc1ccc(-c2nnc(SCC#N)o2)cc1 | -8.7% (inactive) | 333 |
| O=S(=O)(c1ccc2c(c1)nc1n2CCC1)N1CCOCC1 | -1.9% (inactive) | 519 |
| COCc1cc(C)nc(SCC(=O)Nc2cccc(C)c2C)c1C#N | -25.9% (inactive) | 578 |
| O=C(CSc1nnc(-c2ccccc2Cl)n1Cc1ccco1)Nc1ccc2c(c1)OCCO2 | 0.8% (inactive) | 309 |
| CCOC(=O)CSc1nnc(CNC(=O)c2ccc(S(=O)(=O)N3CCCC3)cc2)n1C | 1.2% (inactive) | 617 |
| C=C(c1cccc2ccccc12)P(=O)(O)O | 11.9% (inactive) | 429 |
| CN=C1CC(C)(C)CC(=O)/C1=C(/O)CCC(=O)NC | 10.4% (inactive) | 367 |
| CC(C(=O)c1ccccc1)n1cnc2ccccc2c1=O (stereo not drawn) | 6.4% (inactive) | 646 |
| CN(C)C(=O)CSc1nnc([C@H](Cc2c[nH]c3ccccc23)NC(=O)OC(C)(C)C)o1 | 2.2% (inactive) | 375 |
| CCOC(=O)NC(=O)CSc1nnc(C)s1 | 4.3% (inactive) | 804 |
| CCOc1nc2ccccc2nc1NS(=O)(=O)c1ccccc1 | -4.2% (inactive) | 769 |
| O=C(O)C1CC(=O)N(Cc2ccccc2)C1 (stereo not drawn) | -1.8% (inactive) | 398 |
| CCOC(=O)C1=C(Cn2cnc3ccccc32)NC(=O)NC1c1cc(C)ccc1C (stereo not drawn) | -10.3% (inactive) | 562 |
| CCOC(=O)C1CCCN(C(=O)c2cc3c(C)nc4ccccc4c3o2)C1 (stereo not drawn) | -14.7% (inactive) | 525 |
| CCCC1CC(C)(C(=O)Cn2[nH]c(=O)ccc2=O)OC1=O (stereo not drawn) | -22.2% (inactive) | 580 |
| CCOc1cc(N2CCOCC2)c(OCC)cc1NC(=O)COC(=O)CCc1c[nH]c2ccccc12 | -5.2% (inactive) | 300 |
| CC12CN3CC(C)(CN(C1)C3c1ccc(Br)cc1)C2 (stereo not drawn) | -1.2% (inactive) | 565 |
